In PubChem BioAssay (NCATS):
Values joined by “and” are separate entries in the source; they are usually repeats but may differ in a detail not shown here. Identical values can stand only once. Results filed as inconclusive are left out. Unmarked numbers belong to inactive results. Active and inactive are the calls of the source. Calls follow the shape of the dose curve; as a rule, active = well fitted curve in the direction sought with a large enough effect; inconclusive = small, poorly fitted or top-dose-only effect, or another doubt; inactive = no such curve, though single readings can be large or run the other way.

Test: qHTS Assay for Identifying Gametocytocidal Compounds (AID 743244);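 as to max response: actives lower the fluorescent signal which means gametocytes are killed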
Settings: P. falciparum 3D7 stage III-V gametocytes, alamarBlue, 72 h; max response: hits give low values
Method in brief: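 3D7 gametocytes, stages III–V, 20,000/well; cpd 72 h, 37 °C/5% CO2; + alamarBlue 24 h; fluor. Ex 525/Em 598.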
% is scaled to controls: 0 for no effect and ±100 for the full control effect; potency is read from the fitted curve at half-maximal effect.

Q: Which max response does the source give for O=C1CN=C(c2ccccc2)c2cc(Cl)ccc2N1CC1CC1 here?
A: -0.952%

Q: For CCOC(=O)/C=C(C)/C=C/C[C@@H](C)CCCC(C)C, which max response is on record?
A: 10.1%

Q: For Oc1cccc[c]1[Hg][Cl], which Potency is on record?
A: 1780 nM (active)

Q: For O=c1ccc2cc(O[C@@H]3O[C@H](CO)[C@@H](O)[C@H](O)[C@H]3O)c(O)cc2o1, which max response is on record?
A: 0.481%

Q: For O=C(CS(=O)C(c1ccccc1)c1ccccc1)NO (stereo not given), which max response is on record?
A: -0.968%

Q: For CN(C)CCCCCCN(C)C (tested in a mixture with another compound), which max response is on record?
A: 14.8%

Q: Which max response does the source give for C[C@]12C=CC(=O)C=C1CC[C@@H]1[C@@H]2CC[C@]2(C)OC(=O)CC[C@@H]12 here?
A: -1.22%

Q: Which max response does the source give for COc1ccc2c3c1O[C@H]1C(=O)CC[C@H]4[C@@H](C2)N(C)CC[C@]314 here?
A: 13%

Q: For C[N+]1([O-])[C@@H]2CC(OC(=O)[C@H](CO)c3ccccc3)C[C@H]1[C@@H]1O[C@@H]12 (stereo not given in full), which max response is on record?
A: 4.15% and -13.5%

Q: Which max response does the source give for CCC/C=C/C=C/C(=O)O[C@H]1/C(=C/C(=O)OC)C[C@H]2C[C@H]([C@@H](C)O)OC(=O)C[C@H](O)C[C@@H]3C[C@H](OC(C)=O)C(C)(C)[C@](O)(C[C@@H]4C/C(=C/C(=O)OC)C[C@H](/C=C/C(C)(C)[C@]1(O)O2)O4)O3 here?
A: -10.9%

Q: For OC[C@@H](O)[C@H]1O[C@@H]2O[C@@H](C(Cl)(Cl)Cl)O[C@@H]2[C@H]1O, which max response is on record?
A: -7.25%

Q: With C[C@]12CC[C@H]3[C@@H](CCC4=C(Cl)C(=O)CC[C@@]43C)[C@@H]1CC[C@@H]2O as the molecule, how does the max response read?
A: -5.5%

Q: For CN[C@H]1C[C@@H](N)[C@H](O)[C@@H](O[C@@H]2O[C@H](CO)[C@H](O)[C@@H]3OC4(O[C@H]23)O[C@H](C(N)CO)[C@H](O)[C@H](O)[C@H]4O)[C@@H]1O (stereo not given in full), which max response is on record?
A: -0.708% and -7.43%

Q: With COC([CH2][Hg])CNC(=O)c1ccccc1OCC(=O)O (stereo not given) as the molecule, how does the max response read?
A: 2.8%

Q: For CCC1(C)CC(=O)NC(=O)C1, which max response is on record?
A: 2.58%

Q: For C/C(=C\c1csc(C)n1)[C@@H]1C[C@@H]2O[C@]2(C)CCC[C@H](C)[C@H](O)[C@@H](C)C(=O)C(C)(C)[C@@H](O)CC(=O)O1, which max response is on record?
A: 12.6%

Q: For C[C@H]1CC[C@]2(NC1)O[C@H]1C[C@H]3[C@@H]4CC[C@H]5C[C@@H](O[C@@H]6O[C@H](CO)[C@H](O[C@@H]7O[C@H](CO)[C@@H](O)[C@H](O[C@@H]8OC[C@@H](O)[C@H](O)[C@H]8O)[C@H]7O[C@@H]7O[C@H](CO)[C@@H](O)[C@H](O)[C@H]7O)[C@H](O)[C@H]6O)CC[C@]5(C)[C@H]4CC[C@]3(C)[C@H]1[C@@H]2C, which max response is on record?
A: 6.32%

Q: Which max response does the source give for CN(C)[C@H](Cc1ccccc1)c1ccccc1 here?
A: -4.16%

Q: For COc1cc2c(cc1OC)[C@@]13CCN4CC5=CCO[C@H]6CC(=O)N2[C@H]1[C@H]6[C@H]5C[C@H]43, which max response is on record?
A: 18.6%

Q: With CC(=O)Oc1ccc2c3c1O[C@H]1[C@@H](OC(C)=O)C=C[C@H]4[C@@H](C2)N(C)CC[C@@]341 as the molecule, how does the max response read?
A: 1.05% and 0.272%

Q: With CC(=O)OCC(=O)[C@H]1CC[C@H]2[C@@H]3CC[C@H]4C[C@H](O)CC[C@]4(C)[C@H]3C(=O)C[C@]12C as the molecule, how does the max response read?
A: 11.4%

Q: For ClC1=C(Cl)[C@]2(Cl)[C@@H]3[C@H]4C[C@H]([C@@H]5O[C@H]45)[C@@H]3[C@@]1(Cl)C2(Cl)Cl, which max response is on record?
A: 19.8%

Q: Which max response does the source give for C[C@]12C[C@H]3S[C@H]3C[C@@H]1CC[C@@H]1[C@@H]2CC[C@]2(C)[C@@H](O)CC[C@@H]12 here?
A: 1.49%

Q: With NCC[C@H](O)C(=O)N[C@@H]1C[C@H](N)[C@@H](O[C@H]2O[C@H](CN)[C@@H](O)[C@H](O)[C@H]2N)[C@H](O[C@@H]2O[C@H](CO)[C@@H](O)[C@H]2O)[C@H]1O as the molecule, how does the max response read?
A: 16.1%

Q: Which max response does the source give for CN1[C@H]2CC[C@@H]1[C@@H](C(=O)O)[C@@H](OC(=O)c1ccccc1)C2 here?
A: 17.6% and -3.85%

Q: For CC(N)Cc1ccc(O)cc1 (stereo not given), which max response is on record?
A: 1.03%

Q: With CC(=O)O[C@H]1CC[C@H]2[C@@H]3CCC4=CC(=O)CCC4=C3C=C[C@]12C as the molecule, how does the max response read?
A: 5.16%

Q: For O=C(OCCN1CCCCC1)C(O)(c1ccccc1)c1ccccc1, which max response is on record?
A: 6.84%

Q: Which max response does the source give for CNC(=O)Oc1ccccc1C(=O)Nc1ccccc1 here?
A: 8.96%

Q: Which max response does the source give for CC(=O)OO here?
A: -9.86%

Q: Which max response does the source give for C[C@]12CCC(=O)C=C1C=C[C@@H]1[C@@H]2CC[C@@]2(C)[C@H]1CC[C@@]2(O)CCC(=O)O here?
A: 16.5%

Q: Which max response does the source give for CCN1C[C@]2(COC)[C@H](O)C[C@H](OC)[C@@]34[C@@H]5C[C@@]6(O)[C@H](OC(=O)c7ccccc7)[C@@H]5[C@@](OC(C)=O)([C@@H]([C@H](OC)[C@H]23)[C@@H]14)[C@@H](O)[C@@H]6OC here?
A: -5.96%

Q: With CCCC(=O)OC(C(Cl)(Cl)Cl)P(=O)(OC)OC (stereo not given) as the molecule, how does the max response read?
A: -0.455%

Q: With CC1(C)[C@H](C=C(Cl)Cl)[C@H]1C(=O)OCc1c(F)c(F)cc(F)c1F as the molecule, how does the max response read?
A: 0.31%

Q: For CCCC(C)(COC(N)=O)COC(=O)NC1CC1 (stereo not given), which max response is on record?
A: 6.87%
